Structures are written as SMILES. Several values for one entry are separate records, joined by “and”; a condition that tells them apart may be missing. Equal values may be shown once. For part of these data: Results with a measured potency or affinity are listed apart. More than one record can exist for a structure, and the calls need not agree. Activity calls are given as the source filed them. Unless noted, how the calls were made is not given here.

Assay [1] in a line: antimalarial activity against Dd2 strain (AID 2302;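 active means growth inhibition above 50% at the single 2 µM test dose, taken to imply half-maximal potency below 2 µM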;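 further: 0% = DMSO untreated growth and 100% = chloroquine plus artemisinin killed control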). Particulars: P. falciparum Dd2 in RBCs, LDH growth readout, 72 h; at 2 µM; stronger effect = higher value.
Assay [2] can be described thus: human hepatoma cell viability loss – ATP luminescence, cytotoxicity control for P. falciparum antimalarial project, primary screen (AID 2303;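 active means inhibition above 50%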;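 further: 0% = DMSO wells and 100% = digitonin-killed cells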). The following applies: HepG2 viability, 24-48 h, at 10 µM, stronger effect = higher value.
The target of assay [3] is L-lactate dehydrogenase (Plasmodium falciparum (isolate CDC / Honduras)) (UniProt Q27743). The assay is described as follows: PfLDH activity inhibition – cell lysate, 3D7 strain, counter-screen for P. falciparum growth inhibition project (AID 2304).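 Further: 0% = vehicle and 100% = reference inhibitor.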 The following applies: P. falciparum 3D7 crude extract, LDH APAD/NBT absorbance; at 2 µM; stronger effect = higher value.
Assay [4] in a line: inhibition of 3D7 malaria parasite growth – strain 3D7 (AID 2306).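 Further: 0% = DMSO wells and 100% = chloroquine plus artemisinin control wells.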 Particulars: P. falciparum 3D7 erythrocytic growth, LDH absorbance, 72 h; at 2 µM; stronger effect = higher value.
In assay [5] the target is Calcium-dependent protein kinase 1 (Plasmodium falciparum (isolate 3D7)) (UniProt P62344). The assay is described as follows: PfCDPK1 kinase inhibitors, biochemical, TCAMS library (AID 1159585; cut-off not given, nearly all actives have IC50 up to about 0.98 µM;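 further: inhibitors leave more ATP so luminescence rises with inhibition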). Particulars: recombinant PfCDPK1, Kinase-Glo ATP depletion luminescence.
Assay [6] deals with Plasmodium falciparum protein kinase 6 (PK6, PF3D7_1337100) (UniProt Q8IDW1). The assay can be described thus: PfPK6 kinase inhibitors, biochemical, TCAMS library (AID 1159586). The following applies: recombinant PfPK6, Kinase-Glo ATP depletion luminescence.
In assay [7] the target is Protein kinase 7 (PK7), Plasmodium falciparum 3D7 (PF3D7_0213400) (UniProt Q7YTF7). The assay is described as follows: inhibition of Plasmodium PK7 catalytic activity – biochemical, TCAMS antimalarial set, Kinase-Glo luminescence (AID 1159587). The following applies: recombinant PfPK7, Kinase-Glo ATP depletion luminescence.
Assay [8] has as its target Calcium-dependent protein kinase 4 (Plasmodium falciparum (isolate 3D7)) (UniProt Q8IBS5). The assay is described as follows: PfCDPK4 kinase inhibitors, biochemical, TCAMS library (AID 1159588; cut-off not given, nearly all actives have IC50 up to about 0.91 µM). Particulars: recombinant PfCDPK4, Kinase-Glo ATP depletion luminescence.

Sequence of Calcium-dependent protein kinase 4 (Plasmodium falciparum (isolate 3D7)) (Q8IBS5 whole entry, looked up): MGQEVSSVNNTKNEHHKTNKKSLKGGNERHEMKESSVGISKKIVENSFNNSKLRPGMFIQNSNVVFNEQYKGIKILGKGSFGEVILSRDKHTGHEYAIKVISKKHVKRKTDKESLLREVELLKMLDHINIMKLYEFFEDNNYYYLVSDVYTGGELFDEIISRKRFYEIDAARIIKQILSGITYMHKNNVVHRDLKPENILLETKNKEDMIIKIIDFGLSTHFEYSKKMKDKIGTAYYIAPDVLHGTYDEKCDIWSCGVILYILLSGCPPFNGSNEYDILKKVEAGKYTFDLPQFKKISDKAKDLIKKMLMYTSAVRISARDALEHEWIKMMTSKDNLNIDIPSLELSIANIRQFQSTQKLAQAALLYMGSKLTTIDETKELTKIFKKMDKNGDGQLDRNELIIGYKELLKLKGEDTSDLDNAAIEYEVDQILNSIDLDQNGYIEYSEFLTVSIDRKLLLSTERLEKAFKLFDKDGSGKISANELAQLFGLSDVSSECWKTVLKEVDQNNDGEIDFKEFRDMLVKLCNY
Sequence of Calcium-dependent protein kinase 1 (Plasmodium falciparum (isolate 3D7)) (P62344 whole entry, looked up): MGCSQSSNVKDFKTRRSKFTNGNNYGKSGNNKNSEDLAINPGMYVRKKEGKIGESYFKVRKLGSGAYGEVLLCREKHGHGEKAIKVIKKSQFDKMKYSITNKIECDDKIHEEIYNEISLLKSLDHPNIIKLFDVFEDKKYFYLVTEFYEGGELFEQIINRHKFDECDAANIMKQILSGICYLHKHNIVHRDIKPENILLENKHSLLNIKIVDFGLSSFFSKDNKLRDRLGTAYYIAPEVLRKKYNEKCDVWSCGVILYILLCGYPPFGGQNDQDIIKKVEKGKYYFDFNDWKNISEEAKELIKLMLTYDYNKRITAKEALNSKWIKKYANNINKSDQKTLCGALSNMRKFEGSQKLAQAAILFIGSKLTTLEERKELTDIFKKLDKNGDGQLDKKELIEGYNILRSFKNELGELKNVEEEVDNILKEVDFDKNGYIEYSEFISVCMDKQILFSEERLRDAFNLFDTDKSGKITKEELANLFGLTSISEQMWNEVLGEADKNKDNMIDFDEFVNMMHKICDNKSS
Sequence of Plasmodium falciparum protein kinase 6 (PK6, PF3D7_1337100) (Q8IDW1 1-305): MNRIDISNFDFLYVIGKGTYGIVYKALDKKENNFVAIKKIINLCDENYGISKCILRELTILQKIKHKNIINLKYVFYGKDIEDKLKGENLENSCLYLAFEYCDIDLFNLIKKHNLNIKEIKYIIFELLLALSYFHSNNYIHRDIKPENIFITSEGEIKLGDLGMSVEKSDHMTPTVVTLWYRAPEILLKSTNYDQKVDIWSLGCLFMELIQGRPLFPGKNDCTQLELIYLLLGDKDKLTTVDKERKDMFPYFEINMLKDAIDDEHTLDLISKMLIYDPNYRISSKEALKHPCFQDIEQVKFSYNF
Sequence of L-lactate dehydrogenase (Plasmodium falciparum (isolate CDC / Honduras)) (Q27743 whole entry, looked up): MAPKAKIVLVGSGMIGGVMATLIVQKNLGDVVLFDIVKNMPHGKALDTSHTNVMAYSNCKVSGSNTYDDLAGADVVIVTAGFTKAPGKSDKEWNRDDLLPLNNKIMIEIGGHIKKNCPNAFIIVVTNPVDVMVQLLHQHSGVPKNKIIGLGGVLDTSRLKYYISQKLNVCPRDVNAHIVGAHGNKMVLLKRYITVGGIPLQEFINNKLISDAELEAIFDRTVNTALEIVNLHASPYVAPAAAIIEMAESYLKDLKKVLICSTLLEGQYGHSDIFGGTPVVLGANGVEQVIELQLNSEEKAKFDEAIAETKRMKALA
Sequence of Protein kinase 7 (PK7), Plasmodium falciparum 3D7 (PF3D7_0213400) (Q7YTF7 1-343): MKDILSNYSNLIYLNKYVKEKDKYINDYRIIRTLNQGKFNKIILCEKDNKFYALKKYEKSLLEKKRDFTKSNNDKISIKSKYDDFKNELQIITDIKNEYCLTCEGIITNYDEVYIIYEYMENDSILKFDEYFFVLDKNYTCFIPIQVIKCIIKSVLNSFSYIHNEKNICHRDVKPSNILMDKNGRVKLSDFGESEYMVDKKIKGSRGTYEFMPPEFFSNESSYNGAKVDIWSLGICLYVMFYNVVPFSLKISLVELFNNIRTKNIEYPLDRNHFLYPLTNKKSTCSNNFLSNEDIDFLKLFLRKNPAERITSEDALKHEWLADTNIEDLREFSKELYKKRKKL

On to `CC[C@H]1CN2CC[C@H]1C[C@H]2[C@H](O)c1cc(-c2ccc3ccccc3c2)nc2ccc(OC)cc12`, for which the growth inhibition in assay [1] and in assay [4] was 99% (active) throughout. The inhibition in assay [2] is 49% (inactive); in assay [3], -3% (inactive). Also, the outcome in assay [5], in assay [6], in assay [7] and in assay [8] was inactive.

As for `COc1cccc(C(=O)C2CC2CN2CC=C(c3c[nH]c4ccc(OC)nc34)CC2)c1` (centres undefined), the results for the growth inhibition in assay [1] and in assay [4] were 89% (active) and 94% (active), respectively. Moreover, the inhibition is 8% (inactive) in assay [2] and -2% (inactive) in assay [3]. For the same molecule, the result in assay [5], in assay [6], in assay [7] and in assay [8] was inactive.

In the case of `Cc1ccc(C(=O)Nc2ccnc(N(C)C3CCN(Cc4cccc(O)c4)CC3)c2)cn1`, the figures for the growth inhibition in assay [1] and in assay [4] were 1% (inactive) and 90% (active), respectively. The inhibition in assay [2] is 0% (inactive); in assay [3], 4% (inactive). Also, the outcome in assay [5], in assay [6], in assay [7] and in assay [8] was inactive.

With `COc1ccc(C(=O)[C@H]2C[C@@H]2CN2CC=C(c3c[nH]c4ccc(OC)nc34)CC2)cc1`, the values for the growth inhibition in assay [1] and in assay [4] were 91% (active) and 98% (active), respectively. Also, the inhibition was 8% (inactive) in assay [2] and -3% (inactive) in assay [3]. The result in assay [5], in assay [6], in assay [7] and in assay [8] was inactive.

In the case of `CC(=O)Nc1ccc2[nH]cc(C3CCN(CC4CCC(NC(=O)/C=C/c5ccc(Cl)c(Cl)c5)CC4)CC3)c2c1` (centres undefined), the growth inhibition in assay [1] was 99% (active) and 59% (active); in assay [4] it was 90% (active) and 100% (active). For the same molecule, the inhibition in assay [2] was 18% (inactive) and 10% (inactive); in assay [3], 2% (inactive) and 6% (inactive). In addition, the result in assay [5], in assay [6], in assay [7] and in assay [8] was inactive.

`O=C(NCc1ccc(S(=O)(=O)N2CCC(CN3CCC(c4c[nH]c5ccccc45)CC3)CC2)s1)c1ccccc1`: the results for the growth inhibition in assay [1] and in assay [4] were 21% (inactive) and 92% (active), respectively. The inhibition was 32% (inactive) in assay [2] and 5% (inactive) in assay [3]. The result in assay [5], in assay [6], in assay [7] and in assay [8] was inactive.

Regarding `COc1cccc(C2(C)CCN(CCCCNC(=O)c3ccc(NC(=O)c4ccc(Cl)cc4)cc3)CC2)c1`, the growth inhibition in assay [1] was 72% (active); in assay [4] it was 97% (active). Also, the inhibition in assay [2] is 19% (inactive); in assay [3] it was 8% (inactive). Also, the outcome in assay [5], in assay [6], in assay [7] and in assay [8] was inactive.

Turning to `CCCCCOc1ccc(CC(C)NCC(O)c2cccc(Cl)c2)cc1` (centres undefined), the growth inhibition in assay [1] was 99% (active); in assay [4], 101% (active). In addition, the figures for the inhibition in assay [2] and in assay [3] were 0% (inactive) and 2% (inactive), respectively. The outcome in assay [5], in assay [6], in assay [7] and in assay [8] was inactive.

On to `O=C(NC1CCC(N2CCC3(CC2)C(=O)NCN3c2ccccc2)CC1)c1cc2ccccc2[nH]1` (centres undefined), for which the growth inhibition is 40% (inactive) in assay [1] and 98% (active) in assay [4]. Further, the values for the inhibition in assay [2] and in assay [3] were -2% (inactive) and 1% (inactive), respectively. The outcome in assay [5], in assay [6], in assay [7] and in assay [8] was inactive.

As to `COc1nc(N)ncc1C(=O)NC1CN2CCC1CC2` (centres undefined), the results for the growth inhibition in assay [1] and in assay [4] were 0% (inactive) and 92% (active), respectively. Also, the results for the inhibition in assay [2] and in assay [3] were 26% (inactive) and -1% (inactive), respectively. Also, the outcome in assay [5], in assay [6], in assay [7] and in assay [8] was inactive.

`O=C(C=Cc1cccc(Cl)c1Cl)NC1CCC(CN2CCC(c3c[nH]c4ccccc34)CC2)CC1` (centres undefined): the growth inhibition in assay [1] is 78% (active) and 5% (inactive); in assay [4] it was 102% (active) and 83% (active). For the same molecule, the inhibition is 40% (inactive) and 33% (inactive) in assay [2]; 6% (inactive) and -5% (inactive) in assay [3]. The result in assay [5], in assay [6], in assay [7] and in assay [8] was inactive.

With `CC(C)c1ccc(C=CC(=O)NC2CCC(CN3CCC(c4c[nH]c5ccccc45)CC3)CC2)cc1` (centres undefined), the growth inhibition in assay [1] is 85% (active); in assay [4] it was 101% (active). The figures for the inhibition in assay [2] and in assay [3] were 50% (active) and -3% (inactive), respectively. Moreover, the outcome in assay [5], in assay [6], in assay [7] and in assay [8] was inactive.

In the case of `CC[C@H]1CN2CC[C@H]1C[C@H]2[C@H](O)c1cc(-c2ccccc2F)nc2ccc(OC)cc12`, the growth inhibition in assay [1] was 98% (active); in assay [4], 99% (active). The inhibition in assay [2] was 13% (inactive); in assay [3], 1% (inactive). The outcome in assay [5], in assay [6], in assay [7] and in assay [8] was inactive.

As to `COc1ccc(C=CC(=O)N2CCC(CN3CCC(c4c[nH]c5ccccc45)CC3)CC2)cc1OC`, the growth inhibition in assay [1] was 4% (inactive); in assay [4], 94% (active). The values for the inhibition in assay [2] and in assay [3] were 20% (inactive) and 0% (inactive), respectively. Further, the result in assay [5], in assay [6], in assay [7] and in assay [8] was inactive.

As to `O=C(/C=C/c1ccc(Cl)c(Cl)c1)N1CCC(CN2CCC(c3c(-c4ccccc4)[nH]c4ccccc34)CC2)CC1`, the figures for the growth inhibition in assay [1] and in assay [4] were 99% (active) and 101% (active), respectively. Besides, the inhibition in assay [2] is 43% (inactive); in assay [3] it was -8% (inactive). Also, the result in assay [5], in assay [6], in assay [7] and in assay [8] was inactive.

With `COc1ccc2[nH]cc(C3=CCN(C[C@H]4C[C@@H]4C(=O)c4ccccc4)CC3)c2n1`, the growth inhibition in assay [1] is 93% (active); in assay [4], 95% (active). In addition, the inhibition in assay [2] is 22% (inactive); in assay [3] it was -8% (inactive). Moreover, the result in assay [5], in assay [6], in assay [7] and in assay [8] was inactive.

For `COC(=O)c1ccc(CC(C)NCC(O)c2cccc(C(F)(F)F)c2)cc1C` (centres undefined), the growth inhibition in assay [1] was 74% (active); in assay [4], 93% (active). The results for the inhibition in assay [2] and in assay [3] were 6% (inactive) and 2% (inactive), respectively. Further, the outcome in assay [5], in assay [6], in assay [7] and in assay [8] was inactive.

Consider `Cc1ccc(/C=C/C(=O)NC2CCC(CN3CCC(c4c[nH]c5ccccc45)CC3)CC2)cc1` (centres undefined), for which the growth inhibition is 66% (active) and 69% (active) in assay [1]; 101% (active) in assay [4]. Also, the inhibition in assay [2] is 32% (inactive) and 41% (inactive); in assay [3] it was -2% (inactive) and 3% (inactive). The outcome in assay [5], in assay [6], in assay [7] and in assay [8] was inactive.

These data come from PubChem BioAssay.
